The values below come from PubChem BioAssay (Tox21).

The nature of assay [1]: Nuclear factor erythroid 2-related factor 2/antioxidant responsive element (Nrf2/ARE) small molecule agonists: qHTS cell viability counter screen in human keratinocytes (AID 1919968; active = well fitted curve in the direction sought with a large enough effect in the repeat runs; an effect the other way counts as inactive or inconclusive; also: nearly all actives have a fitted effect of over 55% in size). A digest of the protocol:
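Viability counter-screen: KeratinoSens reporter cells, DMSO-delivered compounds, 23 h at 37 C, CellTiter-Fluor fluorescence.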
In general terms: Quantitative high-throughput screening tests each substance at several concentrations.

Assay [2] is described as follows: Nuclear factor erythroid 2-related factor 2/antioxidant responsive element (Nrf2/ARE) small molecule agonists: luciferase reporter gene qHTS assay in human keratinocytes (AID 1919969). Also: nearly all actives have a fitted effect of over 35% in size. Also: potency is read from the fitted curve at half-maximal effect. Background: Reporter assays use an easily measured gene product as a stand-in for the process of interest.
The target of assay [3] is Gonadotropin-releasing hormone receptor (Homo sapiens) (UniProt P30968). Kind of assay: Human gonadotropin-releasing hormone receptor (GnRHR) small molecule agonists, calcium flux assay in GnRHR-HEK293 cells (AID 1920063). Also: nearly all actives have a fitted effect of over 35% in size. A digest of the protocol:
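Tox21-format agonist screen using human GnRHR-expressing HEK293 cells and a fluorescent calcium dye; kinetic 3-min fluorescence reading after compound addition, 15-point concentration series run in triplicate.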
For orientation: A change in cytosolic calcium serves as a functional read-out for many receptors and channels.

Assay [4] concerns the target KiSS-1 receptor (Homo sapiens) (UniProt Q969F8). The experiment in a line: Human kisspeptin (KISS1R) small molecule agonists, calcium flux assay in KISS1R-HEK293 cells (AID 1920064; active = well fitted curve in the direction sought with a large enough effect in the repeat runs; an effect the other way counts as inactive or inconclusive). A digest of the protocol: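 Intracellular calcium mobilization in KISS1R-HEK293 cells was recorded by fluorescence (Ex/Em 480/540) for 3 min following compound addition to cells pre-loaded 1 h with calcium dye.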

Assay [5] can be described thus: G protein-coupled receptor (GPCR) small molecule agonists, calcium flux assay: HEK293 wild type cell line counter screen (AID 1920065). In short, it runs like this:
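In this agonist-mode screen, ATP is the positive control and DMSO the vehicle. Cells grow 18 h before a 1 h dye incubation at 37 C; signal is taken at Ex/Em 480/540 over 3 min.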

A short description of assay [6]: p53 small molecule agonists, cell-based qHTS assay with human liver microsomes (AID 1963577).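 Also: p53 response element beta-lactamase reporter cells with liver microsomes plus NADPH.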 A digest of the protocol:
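16 h, 37 C exposure of p53RE-bla cells to compounds with human liver microsomes and NADPH (0.5 mg/mL final each); detection via LiveBLAzer mixture, 2 h dark at room temperature.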

Assay [7] in a line: p53 small molecule agonists, cell-based qHTS assay with rat liver microsomes (AID 1963578). In short, it runs like this: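 With rat liver microsomes and NADPH present (0.5 mg/mL final each), p53RE-bla cells are treated with compound for 16 h at 37 C. LiveBLAzer detection mixture is then applied for 2 h at room temperature in the dark.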
Assay [8] is described as follows: p53 small molecule agonists, cell-based qHTS assay with human liver microsomes: qHTS cell viability counter screen (AID 1963579). Also: nearly all actives have a fitted effect of over 45% in size. In short, it runs like this: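 In this multiplexed counter screen, the reporter plates were subsequently treated with CellTiter-Glo so that cell viability, reflected by luminescence, could be recorded for p53RE-bla cells dosed 16 h with compounds under microsomal activation (HLM and NADPH).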

A short description of assay [9]: p53 small molecule agonists, cell-based qHTS assay with rat liver microsomes: qHTS cell viability counter screen (AID 1963580). Also: nearly all actives have a fitted effect of over 45% in size. In short, it runs like this: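 Viability is assessed in parallel with the p53 reporter read: HCT-116 p53RE-bla cells receive compounds plus rat microsomes and NADPH (0.5 mg/mL final apiece), incubate 16 h at 37 C, and then CellTiter-Glo luminescence is recorded.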

Assay [10] in a line: p53 small molecule agonists, cell-based qHTS assay (AID 1963582; active = well fitted activation curve with a large enough effect in the signal ratio in the repeat runs, not every such curve was filed as active; the % refers to the signal ratio). A digest of the protocol:
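Agonist activity was scored from beta-lactamase FRET fluorescence in p53RE-bla cells treated 16 h at 37 C with compounds in DMSO, substrate incubation being 2 h at room temperature.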

In assay [11] the target is 5-hydroxytryptamine receptor 2A (Homo sapiens) (UniProt P28223). The experiment in a line: 5-hydroxytryptamine receptor 2A (HTR2A) small molecule antagonists, cell-based qHTS assay (AID 1963586). Also: nearly all actives have a fitted effect of over 45% in size. Also: potency is read from the fitted curve at half-maximal effect. In short, it runs like this:
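Antagonist-mode intracellular calcium assay: DOI (4 nM) added after 5 min compound pre-incubation at room temperature to dye-loaded HTR2A-CHO cells. Fluorescence followed for 3 min, sampled every second.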

The target is the same in assay [12]. The experiment in a line: 5-hydroxytryptamine receptor 2A (HTR2A) small molecule agonists, cell-based qHTS assay (AID 1963587). Also: nearly all actives have a fitted effect of over 30% in size. A digest of the protocol:
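CHO cells stably expressing human HTR2A, plated 18 h, loaded with calcium dye 1 h at 37 C. Agonist mode: compounds added and intracellular calcium fluorescence recorded kinetically for 2 min at 1 sec intervals.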

For assay [13], the target named is Muscarinic acetylcholine receptor M1 (Homo sapiens) (UniProt P11229). The experiment in a line: Cholinergic receptor muscarinic 1 (CHRM1) small molecule antagonists, cell-based qHTS assay (AID 1963588). Also: nearly all actives have a fitted effect of over 40% in size. A digest of the protocol: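 CHRM1-CHO calcium-flux assay, antagonist mode. Cells were seeded 18 h, dye-loaded 1 h at 37 C and given compound for 5 min at RT, then acetylcholine was added at 50nM. FDSS fluorescence was read 3 min; 15 concentrations, three runs.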
Muscarinic acetylcholine receptor M1 (Homo sapiens), sequence (P11229 whole entry, looked up): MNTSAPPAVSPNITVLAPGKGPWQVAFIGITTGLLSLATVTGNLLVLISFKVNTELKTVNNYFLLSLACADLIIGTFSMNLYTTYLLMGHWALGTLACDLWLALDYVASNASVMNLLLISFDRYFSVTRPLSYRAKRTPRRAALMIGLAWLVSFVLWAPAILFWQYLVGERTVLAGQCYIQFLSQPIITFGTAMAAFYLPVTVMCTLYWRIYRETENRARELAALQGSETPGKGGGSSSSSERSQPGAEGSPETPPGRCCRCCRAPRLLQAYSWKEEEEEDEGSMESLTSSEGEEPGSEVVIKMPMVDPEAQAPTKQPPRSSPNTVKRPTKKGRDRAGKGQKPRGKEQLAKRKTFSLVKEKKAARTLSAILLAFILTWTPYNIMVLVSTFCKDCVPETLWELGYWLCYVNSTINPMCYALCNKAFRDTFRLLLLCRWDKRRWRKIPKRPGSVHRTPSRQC

A short description of assay [14]: cAMP Responsive Elements (CRE) small molecule agonists, cell-based qHTS assay (AID 1963590). In short, it runs like this:
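FRET-based beta-lactamase readout (LiveBLAzer B/G, 2 h RT) quantified CRE activation in HEK 293T CRE-bla cells after 3 h treatment with DMSO-dissolved compounds.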

Assay [15] addresses Beta-2 adrenergic receptor (Homo sapiens) (UniProt P07550). The experiment in a line: Adrenergic beta2 receptor (ADRB2) small molecule antagonists, cell-based qHTS assay (AID 1963592). Also: series mostly up to about 92 µM; nearly all actives have a fitted effect of over 50% in size. A digest of the protocol: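 Cells (CHO, stable ADRB2 overexpression) incubated 18-20hr at 37C; compounds added from DMSO; agonist mix (1nM isoproterenol, 100uM IBMX, 25uM Ro-20-1724) added; 0.5hr RT; d2-cAMP and anti-cAMP-cryptate added; 1hr RT; 665/615 nm read.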

The target of assay [16] is D(2) dopamine receptor (Homo sapiens) (UniProt P14416). The experiment in a line: Dopamine D2 receptor (DRD2) small molecule agonists, cell-based qHTS assay (AID 1963594). Also: nearly all actives have a fitted effect of over 35% in size. Also: potency is read from the fitted curve at half-maximal effect. A digest of the protocol: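 HEK293 cells stably expressing human DRD2, pre-treated with PDE inhibitor Ro20-1724 (0.1 mM final) and compound 10 min at room temperature, then stimulated with NKH477 (200nM […]) for 30 min. cAMP read by HTRF (665/620 nm).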
D(2) dopamine receptor (Homo sapiens), sequence (P14416 whole entry, looked up): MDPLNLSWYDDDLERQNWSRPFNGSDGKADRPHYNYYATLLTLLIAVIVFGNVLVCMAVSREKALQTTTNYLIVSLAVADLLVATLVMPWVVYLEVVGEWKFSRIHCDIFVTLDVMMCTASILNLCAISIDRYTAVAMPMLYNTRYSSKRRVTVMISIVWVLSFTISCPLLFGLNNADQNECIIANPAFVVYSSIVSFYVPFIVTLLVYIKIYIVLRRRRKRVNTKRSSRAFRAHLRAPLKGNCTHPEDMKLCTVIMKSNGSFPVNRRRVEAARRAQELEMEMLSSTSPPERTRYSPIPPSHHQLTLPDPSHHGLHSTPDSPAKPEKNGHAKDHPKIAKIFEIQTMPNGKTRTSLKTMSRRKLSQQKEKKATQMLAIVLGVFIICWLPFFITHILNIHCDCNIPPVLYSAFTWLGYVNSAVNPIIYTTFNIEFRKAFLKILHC

Assay [17] shares this target. The experiment in a line: Dopamine D2 receptor (DRD2) small molecule antagonists, cell-based qHTS assay (AID 1963595; active = well fitted inhibition curve with a large enough effect in the signal ratio in the repeat runs, with a control signal flat; the % refers to the signal ratio; also: potency is read from the fitted curve at half-maximal effect). A digest of the protocol: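 Cells were plated and grown for 24 h at 37 °C. Ro20-1724 (0.1 mM final) went in first, then compound for 10 min. NKH477 (200 nM) with quinpirole (12 nM) followed for 30 min at RT, then HTRF detection reagents for 1 h.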

A short description of assay [18]: p53 small molecule agonists, cell-based qHTS assay: qHTS cell viability counter screen (AID 1963581). Also: nearly all actives have a fitted effect of over 45% in size. In short, it runs like this:
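Compounds are pinned onto HCT-116 p53RE-bla cells and left 16 h at 37 C. Following the reporter FRET read, ATP is quantified by CellTiter-Glo luminescence after 30 min at room temperature.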

The nature of assay [19]: cAMP Responsive Elements (CRE) small molecule antagonists, cell-based qHTS assay (AID 1963591; active = well fitted inhibition curve with a large enough effect in the signal ratio in the repeat runs, not every such curve was filed as active; the % refers to the signal ratio). A digest of the protocol:
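qHTS in CRE-bla HEK 293T cells: compound in DMSO, then 0.25 uM NKH477 (final), 3 h at 37 °C/5% CO2; beta-lactamase FRET read-out after 2 h substrate incubation.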

The target of assay [20] is Muscarinic acetylcholine receptor M1 (Homo sapiens) (UniProt P11229). The experiment in a line: Cholinergic receptor muscarinic 1 (CHRM1) small molecule agonists, cell-based qHTS assay (AID 1963589). Also: nearly all actives have a fitted effect of over 35% in size. A digest of the protocol:
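Stable CHRM1-CHO cells (human receptor) were incubated 18 h, dye-loaded for 1 h at 37 C and exposed to test compounds for agonist activity, with calcium-dependent fluorescence followed kinetically.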

Values without a mark were called inactive. Inconclusive results are not listed. Active and inactive are the calls of the source. Unless noted, calls follow the shape of the full dose curve.
% is scaled to controls: 0 for no effect and ±100 for the full control effect.

5-hydroxytryptamine receptor 2A (Homo sapiens), sequence (P28223 whole entry, looked up): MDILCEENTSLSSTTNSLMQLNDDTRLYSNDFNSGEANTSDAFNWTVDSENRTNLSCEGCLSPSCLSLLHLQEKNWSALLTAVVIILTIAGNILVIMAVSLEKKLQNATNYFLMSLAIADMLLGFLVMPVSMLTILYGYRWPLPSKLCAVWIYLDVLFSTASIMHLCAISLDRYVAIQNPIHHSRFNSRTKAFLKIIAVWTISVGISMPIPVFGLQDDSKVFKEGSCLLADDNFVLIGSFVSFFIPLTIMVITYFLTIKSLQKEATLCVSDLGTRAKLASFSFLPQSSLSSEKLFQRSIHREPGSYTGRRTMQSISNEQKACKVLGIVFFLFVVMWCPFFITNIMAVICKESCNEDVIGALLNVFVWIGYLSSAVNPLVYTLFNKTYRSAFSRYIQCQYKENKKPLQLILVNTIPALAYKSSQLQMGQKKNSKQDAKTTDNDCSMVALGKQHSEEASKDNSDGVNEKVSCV
Gonadotropin-releasing hormone receptor (Homo sapiens), sequence (P30968 whole entry, looked up): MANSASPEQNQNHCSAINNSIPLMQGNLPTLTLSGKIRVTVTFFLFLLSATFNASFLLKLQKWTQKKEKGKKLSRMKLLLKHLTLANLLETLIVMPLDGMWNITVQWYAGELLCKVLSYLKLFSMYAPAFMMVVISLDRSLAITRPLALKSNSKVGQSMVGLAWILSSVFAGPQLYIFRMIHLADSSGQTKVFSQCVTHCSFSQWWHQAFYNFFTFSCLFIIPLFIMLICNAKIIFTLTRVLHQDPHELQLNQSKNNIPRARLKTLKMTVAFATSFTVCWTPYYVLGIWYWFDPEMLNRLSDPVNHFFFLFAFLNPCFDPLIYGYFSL
Beta-2 adrenergic receptor (Homo sapiens), sequence (P07550 whole entry, looked up): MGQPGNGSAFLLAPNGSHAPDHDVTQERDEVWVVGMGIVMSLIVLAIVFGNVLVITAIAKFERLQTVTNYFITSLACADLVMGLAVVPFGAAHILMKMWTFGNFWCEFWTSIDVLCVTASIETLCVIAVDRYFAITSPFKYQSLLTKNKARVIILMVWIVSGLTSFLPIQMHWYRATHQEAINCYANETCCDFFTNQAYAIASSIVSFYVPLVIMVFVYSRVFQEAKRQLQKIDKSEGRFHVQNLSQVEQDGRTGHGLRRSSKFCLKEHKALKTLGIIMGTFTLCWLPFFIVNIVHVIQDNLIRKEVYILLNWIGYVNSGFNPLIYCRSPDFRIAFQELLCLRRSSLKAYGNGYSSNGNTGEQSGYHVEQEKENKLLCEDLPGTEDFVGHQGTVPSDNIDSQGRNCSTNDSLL
KiSS-1 receptor (Homo sapiens), sequence (Q969F8 whole entry, looked up): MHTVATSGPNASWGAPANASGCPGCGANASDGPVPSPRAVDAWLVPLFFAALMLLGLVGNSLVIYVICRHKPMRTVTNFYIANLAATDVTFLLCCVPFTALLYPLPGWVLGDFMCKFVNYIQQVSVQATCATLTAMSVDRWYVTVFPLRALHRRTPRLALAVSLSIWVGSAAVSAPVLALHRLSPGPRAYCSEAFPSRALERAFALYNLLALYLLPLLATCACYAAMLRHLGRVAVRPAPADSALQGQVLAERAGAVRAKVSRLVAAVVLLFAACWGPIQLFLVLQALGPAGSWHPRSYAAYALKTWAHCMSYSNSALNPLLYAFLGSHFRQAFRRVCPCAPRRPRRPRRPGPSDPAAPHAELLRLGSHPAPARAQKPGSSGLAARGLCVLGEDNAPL

As to `C[N+](C)(C)CCCl`, the Potency result in assay [1], in assay [2], in assay [3], in assay [4], in [5] and in [6] was “inactive” throughout. In addition, the Potency entry in assay [7], in assay [8], in assay [9], in assay [10], in assay [11] and in assay [12] was “inactive” each time. In addition, the Potency result in assay [13], in assay [14], in [15], in assay [16] and in assay [17] was “inactive” each time.

Consider `CC(C)[N+](=O)[O-]`, for which the Potency result in [1], in assay [2], in [3], in assay [4], in assay [5] and in assay [6] was “inactive” each time. Moreover, the Potency result in assay [7], in assay [8], in assay [9], in [18], in assay [12] and in assay [14] was “inactive” in each case. Further, the Potency result in assay [19], in assay [15], in assay [16] and in assay [17] was “inactive” each time.

On to `CN1C[C@@H](NS(=O)(=O)N(C)C)C[C@@H]2c3cccc4c3c(cn4C)C[C@H]21`, for which the Potency entry in [1], in [2], in assay [3], in assay [4], in assay [5] and in assay [6] was “inactive” throughout. For the same compound, the Potency entry in assay [7], in assay [8], in [9], in [10], in assay [12] and in assay [13] was “inactive” throughout. The Potency entry in [20], in assay [14] and in [15] was “inactive” throughout. For the same compound, the Potency in [11] was 130 nM (active); in assay [16], 3760 nM (active); in [17], 1190 nM (active).

In the case of `CCCCOC(C)=O`, the Potency entry in assay [1], in assay [2], in assay [3], in [4], in assay [5] and in assay [6] was “inactive” throughout. In addition, the Potency entry in assay [7], in assay [8], in assay [9], in assay [10], in assay [11] and in assay [12] was “inactive” throughout. Moreover, the Potency result in assay [13], in assay [20], in assay [14], in assay [19], in assay [15] and in [16] was “inactive” throughout. For the same compound, the Potency result in [17] was “inactive”.

In the case of `CC(=O)OCC1=C(C(=O)O)N2C(=O)[C@@H](N)[C@H]2SC1`, the activity change, negative = cytotoxicity in assay [1] is 3.02% [at 19 µM]; in assay [8], -9.53% [at 13.5 µM]; in assay [9] it was 0.524% [at 13.5 µM]. Further, the activity, positive = activation in assay [2] is -4.57% [at 19 µM]. Moreover, the activity change in assay [3] is -1.33% [at 11.8 µM, stronger effect = higher value]. Besides, the activation is -0.221% [at 15.8 µM] in [4]; 1.18% [at 11.8 µM] in assay [5]; 8.26% [at 13.5 µM] in assay [6]; 0.252% [at 13.6 µM] in [7]; 1.4% [at 13.5 µM] in assay [10]; 1.54% [at 15.9 µM] in assay [12]. Moreover, the activation in assay [20] was 0.141% [at 15.8 µM]; in assay [14], -2.32% [at 19 µM]; in assay [16], 5.76% [at 19 µM]. Also, the figures for the activity, negative = inhibition in assay [11] and in [13] were 10.6% [at 12.7 µM] and 7.63% [at 12.6 µM], respectively. Besides, the activity change, negative = inhibition was -7.18% [at 18.9 µM] in assay [19], -0.292% [at 19 µM] in assay [15] and 7.52% [at 18.9 µM] in [17].

Regarding `Nc1n[nH]c(N)n1`, the Potency entry in [1], in [3], in [4], in assay [5], in assay [6] and in assay [7] was “inactive” each time. The Potency entry in [8], in [9], in assay [10], in assay [11], in assay [12] and in assay [13] was “inactive” throughout. Also, the Potency result in [20], in [15], in assay [16] and in [17] was “inactive” in each case. Also, the Potency in [2] is 27800 nM (active).

`O=C(NC(=O)c1c(F)cccc1F)Nc1cc(Cl)c(F)c(Cl)c1F`: the Potency entry in assay [1], in [2], in assay [3], in [4], in assay [5] and in assay [6] was “inactive” in each case. Further, the Potency entry in assay [7], in assay [8], in assay [9], in [10], in assay [11] and in [12] was “inactive” in each case. In addition, the Potency result in assay [13], in assay [20], in assay [14], in assay [15], in assay [16] and in assay [17] was “inactive” in each case.
